# Data from PubChem BioAssay (NCI).
# This is part of a sample that, as a whole, favours compounds with a hit. Of some 83,000 tested, about 20% had one in any assay.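 Percent growth is the endpoint: 0 to 100 indicates growth inhibition (40 means 60% inhibition), 0 means no net growth, and negative values indicate cell death.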 Unmarked numbers belong to inactive results. The source made the active and inactive calls. Rule for the calls: active = growth percent below 10; inactive = the rest.
# Assays:
# Experiment in all cases: NCI-60 one-dose screen, 48 h (100 = growth as untreated, 0 = no growth, -100 = all killed)
# Conditions in all cases: 10 µM
# NCI-H23 lung = tested on: NCI-H23 lung
# NCI-H226 lung = tested on: NCI-H226 lung
# NCI-H322M lung = tested on: NCI-H322M lung
# HOP-62 NSCLC = tested on: HOP-62 NSCLC
# NCI-H460 lung = tested on: NCI-H460 lung
# NCI-H522 lung = tested on: NCI-H522 lung
# A549/ATCC NSCLC = tested on: A549/ATCC NSCLC
# 786-0 renal = tested on: 786-0 renal
# COLO 205 colon = tested on: COLO 205 colon
# DU-145 prostate = tested on: DU-145 prostate
# K-562 leukemia = tested on: K-562 leukemia
# MALME-3M melanoma = tested on: MALME-3M melanoma
# MDA-MB-231 breast = tested on: MDA-MB-231 breast
# RXF 393 renal = tested on: RXF 393 renal
# SF-268 CNS = tested on: SF-268 CNS
# SF-295 CNS = tested on: SF-295 CNS
# SF-539 CNS = tested on: SF-539 CNS
# UACC-257 melanoma = tested on: UACC-257 melanoma
# M14 melanoma = tested on: M14 melanoma
# HOP-92 NSCLC = tested on: HOP-92 NSCLC
SMILES,growth (NCI-H23 lung),growth (NCI-H226 lung),growth (NCI-H322M lung),growth (HOP-62 NSCLC),growth (NCI-H460 lung),growth (NCI-H522 lung),growth (A549/ATCC NSCLC),growth (786-0 renal),growth (COLO 205 colon),growth (DU-145 prostate),growth (K-562 leukemia),growth (MALME-3M melanoma),growth (MDA-MB-231 breast),growth (RXF 393 renal),growth (SF-268 CNS),growth (SF-295 CNS),growth (SF-539 CNS),growth (UACC-257 melanoma),growth (M14 melanoma),growth (HOP-92 NSCLC)
Oc1ccccc1-c1nnc(Cn2c(Cc3cccc4ccccc34)nc3ccccc32)o1,90.8%,93.1%,84.4%,87.6%,108%,92.2%,100%,103%,110%,106%,98.6%,87.1%,101%,108%,96.6%,93.9%,97.9%,100%,96.9%,
CC(C)C[C@H](NC(=O)Cn1ccc2ccccc2c1=O)B(O)O,74.5%,11.5%,102%,98.4%,106%,28.6%,84.9%,70.3%,62.2%,73.5%,64%,39.6%,88%,10.3%,79.6%,69.5%,15.9%,42.1%,56%,
CCc1nn2c(-c3ccccc3)c(-c3cc(OC)c(OC)c(OC)c3)nc2s1,98.3%,84.6%,82.4%,98.7%,88.3%,70.9%,92.1%,76.5%,84.9%,102%,92.1%,62.4%,76.8%,88.9%,96%,89.1%,97.3%,107%,99.1%,
CCN1CCN(c2ccc(Nc3ncnc4c3nnn4CCc3cc(OC)cc(OC)c3)cc2)CC1,88.8%,85.8%,95.6%,99.4%,106%,96.1%,95.5%,99.6%,89.3%,104%,77.7%,92.6%,95.4%,97.7%,97.4%,90.2%,95.5%,84.8%,98.6%,
O=CNc1c(Cl)cc2c(c1Cl)Cc1cc([N+](=O)[O-])ccc1-2,58.3%,90.1%,78%,67.6%,31.4%,44.7%,38.4%,109%,34.4%,79.1%,16.4%,,63.6%,96.9%,78.8%,77.3%,67.9%,72.6%,28.7%,
COc1ccc(C(=O)c2sc3nc(-c4cccs4)ccc3c2N)cc1OC,74.3%,73%,85%,70.6%,36.1%,24%,35.8%,70.7%,40.9%,81%,13%,58.9%,43.8%,66.9%,62.8%,51.3%,54.6%,76.3%,42.1%,
O=C/C=C/c1ccc([N+](=O)[O-])cc1Cl,94%,108%,89.1%,99.9%,112%,89.5%,98.7%,105%,108%,99.9%,63.7%,95.1%,122%,107%,93.1%,107%,96.8%,91.6%,90.8%,
CC(C)/C=N/NC(N)=S,96.6%,95.7%,101%,75.6%,97.4%,94%,71.8%,100%,103%,95.3%,47.3%,80.3%,86.2%,106%,99.9%,90.5%,102%,40.5%,84.4%,
O=C(Nc1cccc(C(F)(F)F)c1)C(Cl)Cl,94.1%,101%,87.5%,96.5%,102%,98.2%,98%,101%,101%,98.3%,102%,94.7%,127%,104%,99.4%,90.4%,93.8%,98%,98.8%,
COc1cc(CSc2nc3ccc(Cl)cc3c(=O)n2-c2ccccc2)cc(OC)c1OC,79%,89.2%,85.7%,72%,96.6%,38.5%,73.9%,89.3%,84.5%,92.9%,38.2%,76.5%,63%,68.9%,77.7%,84.2%,78.9%,89.7%,93.2%,
O=[N+]([O-])c1ccc(Br)o1,94.4%,93.1%,103%,100%,113%,84.4%,104%,99.2%,105%,101%,106%,104%,107%,106%,95.9%,98.8%,98.6%,110%,104%,
Cc1nc2sccn2c1-c1csc(Nc2cccc(Cl)c2C)n1,52.1%,57.3%,81%,79.3%,,41.8%,37.5%,63.3%,69.7%,78.7%,16%,58.9%,65.4%,67.8%,80.1%,37.8%,63.8%,34%,50.8%,16.3%
COc1cc(-c2nc3ccccc3[nH]2)ccc1OCc1nnc(-c2ccc(Br)cc2)o1,95.8%,121%,88.8%,106%,,93.9%,90.2%,90.2%,91.2%,84.8%,57.3%,67.4%,76.2%,87%,96.8%,102%,110%,97%,91.9%,92.6%
O=C(NC1CCN(Cc2ccccc2)CC1)c1cc(-c2ccncc2)nc2ccc(Cl)cc12,38.3%,26.9%,32.5%,45.6%,,28.6%,6.48% (active),31.1%,18.5%,33.2%,13.4%,56.9%,42.3%,37.8%,24.4%,14.6%,16.4%,-1.44% (active),16.1%,27.7%
COc1cc(OC)cc(N2CCN(C(=O)Nc3nc4cc(F)ccc4nc3OC)CC2)c1,20.4%,43.3%,29.3%,34.7%,,-3.96% (active),19.8%,15%,-65.4% (active),1% (active),12.8%,44.6%,1.05% (active),22.1%,29.2%,15%,-12.2% (active),72.7%,1.15% (active),39.8%
CCCCCCOc1ccc(/C=C/C(=O)c2ccc(B(O)O)cc2)cc1,76.2%,75.6%,85.9%,89.8%,,66.1%,75.7%,73%,103%,88.5%,82.5%,86.8%,73.8%,74.2%,76.1%,111%,79.1%,83.4%,80.8%,5.7% (active)
